Screening data: PubChem BioAssay, several laboratories
NR1D1 modulator – modulators of human Rev-erb alpha DNA binding; P20393; Rev-erbα–FITC-DNA binding, fluorescence polarization, 90 min; activity, % at 10 µM; 370,000 compounds, 0.79% hits; AID 1259318;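 active = activity above about 14%, limit read from the data; passing the limit was not always enough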;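 also: 0% = DMSO wells with 35 nM protein and 100% = DMSO wells with 750 nM protein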
Target sequence (P20393 whole entry, looked up): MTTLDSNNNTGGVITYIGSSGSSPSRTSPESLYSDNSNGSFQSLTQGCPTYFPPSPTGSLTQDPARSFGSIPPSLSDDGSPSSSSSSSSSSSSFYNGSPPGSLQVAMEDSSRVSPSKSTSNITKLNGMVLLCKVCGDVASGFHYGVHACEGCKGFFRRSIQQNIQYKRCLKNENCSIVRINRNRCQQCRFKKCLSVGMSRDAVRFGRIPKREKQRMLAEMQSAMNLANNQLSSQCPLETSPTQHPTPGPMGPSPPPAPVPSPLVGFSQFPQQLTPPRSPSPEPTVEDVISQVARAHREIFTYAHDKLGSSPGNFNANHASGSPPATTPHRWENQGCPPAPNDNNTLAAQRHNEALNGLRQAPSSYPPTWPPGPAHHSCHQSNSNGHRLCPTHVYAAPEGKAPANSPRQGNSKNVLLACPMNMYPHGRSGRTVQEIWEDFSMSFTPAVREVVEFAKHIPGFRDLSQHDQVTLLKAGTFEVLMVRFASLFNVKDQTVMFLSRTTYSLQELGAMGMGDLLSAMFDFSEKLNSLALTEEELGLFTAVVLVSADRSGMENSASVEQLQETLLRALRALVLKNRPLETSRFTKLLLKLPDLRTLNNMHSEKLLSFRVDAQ
hcDAF12 agonist – activators of H. contortus DAF-12 nuclear receptor | HEK293 hcDAF-12 lit1-tk-luc reporter, luminescence; 0% DMSO, 100% Δ7-dafachronic acid | activation, % at 6.8 µM | 370,000 compounds, 1.4% hits | AID 652067;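 active = activation above the mean of all tested compounds plus 3 SD, cut at about 5.5% in these data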;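 also: 100% = response to 3 µM Δ7-dafachronic acid high control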
DAX1 inh-1 – NR0B1 (DAX1) inhibition; inhibition, % at 6.75 µM; 340,000 compounds, 0.99% hits; P51843; HEK293 Gal4-DAX1 luciferase reporter, luminescence;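 active = inhibition above the mean over all tested compounds plus 3 SD, cut at about 4.2% in these data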;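 also: 0% = DAX1-transfected cells with DMSO and 100% = empty-vector control cells with DMSO; inhibition shows as a rise in luminescence from relieved DAX1 repression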
DAX1 inh-2 – blocks DAX1 repression of SF-1 activated StAR promoter | 370,000 compounds, 1.1% hits | inhibition, % at 6.8 µM | HEK293T StAR-luciferase reporter, SF-1/DAX-1 repression relief;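 active = inhibition above the mean over all tested compounds plus 3 SD, cut at about 3.6% in these data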;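 also: 0% = DAX-1 cells with DMSO and 100% = cells lacking DAX-1 with DMSO; higher inhibition means more luminescence from relief of DAX-1 repression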
hgDAF12 agonist – agonists of H. glycines DAF-12 nuclear receptor; AID 687014; 370,000 compounds, 1.8% hits; activation, % at 6.8 µM; HEK293 GAL4-hgDAF12 UAS-luciferase reporter, agonist luminescence; normalized to butyrate control;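 active = activation above a cutoff set at the mean of all screened compounds plus 3 SD, cut at about 10% in these data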;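 also: 0% = DMSO wells and 100% = sodium butyrate wells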
ssDAF12 agonist – S. stercoralis DAF-12 activation, primary screen | HEK293 ssDAF-12/GRIP1 lit1-tk-luc reporter, luminescence; % of 3 µM dafachronic acid response | activation, % at 6.8 µM | 370,000 compounds, 1% hits | AID 652126;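 active = activation above the mean over all tested compounds plus 3 SD, cut at about 0.9% in these data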;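 also: 0% = DMSO-only wells and 100% = 3 µM delta7-dafachronic acid wells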
hgDAF12 conf – confirmation of H. glycines DAF-12 agonists; shares compounds with hgDAF12 agonist; HEK293 GAL4-hgDAF12 luciferase reporter, agonist mode; percent of butyrate response; activation, % at 6.8 µM; 3,300 compounds, 80% hits;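 active = mean activation over triplicate wells above the hit cutoff derived from the earlier primary screen, cut at about 11% in these data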;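 also: 0% = DMSO low control and 100% = 2 mM sodium butyrate high control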
LXR ag 2 – LXR-beta agonism as DAF-12 counter-screen; AID 743051; activation, % at 6.8 µM; 3,300 tested, under 10 active; HEK293 Gal4-LXR luciferase reporter, 24 h; shares compounds with hgDAF12 agonist;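 active = mean activation of the triplicate above a set limit carried over from the primary screen, none filed active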
* marks the source's active call; other numbers are inactive results; . = not tested or not shown. Most compounds without a hit are left out; they make up all but 4.8% or so of the library.

SMILES | NR1D1 modulator | hcDAF12 agonist | DAX1 inh-1 | DAX1 inh-2 | hgDAF12 agonist | ssDAF12 agonist | hgDAF12 conf | LXR ag 2
CC(=O)Oc1ccccc1/C=C/c1ccc2ccccc2[n+]1C | -5 | 6.0* | 4 | 2 | 13* | 1.9* | 11* | 0
Cc1ccc(Nc2nc(C(=O)NCC3CCCO3)cs2)cc1 (stereo not drawn) | 4 | -2 | 0 | 0 | 1 | 0 | . | .
CCOc1ccc(NC(c2ccccn2)c2oc(CO)cc(=O)c2O)cc1 (stereo not drawn) | 1 | 4 | 2 | 3 | 14* | 1.4* | 13* | 0
Cc1ccc(Cn2cc(CN3[C@H](C)COc4cc(Br)ccc4S3(=O)=O)nn2)cc1 | 1 | -2 | . | -1 | -1 | -2 | . | .
COc1ccccc1OCc1cc(-c2ccccc2)no1 | 3 | 5.7* | 2 | 3.6* | 14* | -1 | 11* | 1
C/C=C/c1ccc([C@H]2[C@@H](CN(CC(C)C)S(=O)(=O)c3ccccc3[N+](=O)[O-])N(C(=O)Nc3cccc(OC)c3)[C@H]2CO)cc1 | 3 | -2 | . | 0 | -2 | -2 | . | .
C[C@H]1Cn2cnc(C(=O)N(C)Cc3ccccc3)c2C(=O)N1 | 0 | 1 | . | 0 | 30* | 0 | 0 | 0
Clc1ccc(-c2cc3nc(NCc4cccc(Cl)c4)ccn3n2)cc1 | 1 | 4 | . | 3.9* | 14* | 0 | 17* | 1
COc1cccc(C(=O)Nc2ccc(C3CC3(Cl)Cl)cc2)c1 (stereo not drawn) | 3 | 2 | 0 | 3 | 19* | 1.2* | 18* | 1
CC(=O)c1cccc(NC(=O)c2ccc(-c3ccccc3[N+](=O)[O-])o2)c1 | -3 | 1 | 2 | 2 | 14* | -1 | 13* | 1
COCCCNC(=O)C[C@H]1C[C@@]2(C(=O)OC)C(=C[C@H](C3CCCC3)O[C@@H]2C)N(Cc2ccccc2)C1=O | 5 | -1 | . | 0 | -1 | -1 | . | .
CC1=C[C@]2(C[N+](Cc3ccccc3)=C(N)N2)n2c(=O)n(-c3ccccc3)c(=O)n2C1 | -1 | -3 | . | 0 | -2 | -2 | . | .
Cc1ccc(O)c(C2=Nc3ccccc3N=C(c3cccc([N+](=O)[O-])c3)C2)c1 | 8 | 3 | 2 | -1 | 7 | 0 | . | .
Cc1ccc2[nH]c(O)c(N=Nc3ccccc3[N+](=O)[O-])c2c1 | -29 | 3 | 1 | 1 | 3 | 0 | . | .
O=C(c1ccc(C(=O)N2CCCc3ccccc32)s1)N1CCCc2ccccc21 | 0 | -1 | 1 | 0 | -2 | -1 | . | .
Cc1ccc(C=Nn2c(-c3n[nH]c4c3CCC4)n[nH]c2=S)s1 | 3 | -4 | . | 0 | -3 | -1 | . | .
Cc1ccc(NC(=O)OC2CC3CC2[C@H]2CCCCN2[C@H]3C)cc1 (stereo partly drawn) | 6 | -2 | . | -1 | 4 | 0 | . | .
Cc1cc(C(=O)COC(=O)c2ccc(O)cc2)c(C)n1Cc1ccco1 | -3 | 6.0* | 1 | 4.2* | 13* | 0 | 16* | 0
CCCCN1C(=O)C(=O)N(c2ccccc2)C1=S | -1 | 4 | 2 | 4.1* | 16* | 0 | 14* | 1
Cc1ccsc1/C=N/NC(=O)c1cccs1 | 5 | 4 | 3 | 1 | 15* | -1 | 10 | 0
Cc1ccc(NC(=O)c2cccc3c2-c2ccccc2C3=O)c(C)c1 | 1 | 1 | . | 0 | 3 | -1 | . | .
Cc1ccc2nc(C3CCCCC3)c(Cc3ccccc3C(F)(F)F)n2c1 | 6 | -1 | . | 0 | -1 | 0 | . | .
Cc1ccccc1C(=O)N[C@H](C(=O)N1CCC[C@H]1C(=O)NCc1ccccc1)c1ccccc1 | 8 | 1 | . | 0 | 0 | -1 | . | .
Cc1ccc(NC(=O)CSc2nnc(-c3ccccc3F)n2-c2ccccc2)c(C)c1 | -3 | -3 | . | 0 | -4 | -2 | . | .
Cc1ccc(C2C(=O)N(C3CCCC3)CC(=O)N2C2CCCCC2)cc1 (stereo not drawn) | -3 | -1 | 0 | -1 | -2 | -1 | . | .
Cc1cc2c([nH]c3ccccc32)c2c1OC(C)(C)C=C2 | 6 | 2 | 5.0* | 4.2* | 14* | 1.1* | 11* | 0
O=C(NCCCN1CCOCC1)c1cc(-c2cccs2)on1 | -3 | 4 | 3 | -1 | 24* | 0 | 46* | 0
